The list is not random: actives were taken first. Their share in the collection is about 19%.
Pf growth 96h: Primary qHTS for delayed death inhibitors of the malarial parasite plastid, 96 hour incubation | P. falciparum luciferase reporter growth, 96 h | Potency, µM (top dose mostly 28.7 µM), actives largely listed as inhibitors | hit rate 6.9% among 320,000 | AID 504834, 2011
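P. falciparum expressing integrated firefly luciferase, in erythrocytes at 2% hematocrit, 0.05% parasitemia, incubated with compounds 96 h at 37 C, 5% CO2. Growth inhibition read as loss of luminescence; two-generation exposure targets delayed-death apicoplast inhibitors.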
AMA1-RON2 inh: qHTS for Inhibitors of AMA1-RON; Towards Development of Antimalarial Drug Lead: Primary Screen; Plasmodium falciparum AMA1 (3D7) - RON2 peptide interaction; AlphaScreen AMA1-biotinylated RON2 peptide binding; Potency, µM (highest dose often 58.2 µM), usual class: inhibitors; hit rate 0.2% among 360,000; further: nearly all actives have a fitted effect of over 45% in size
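AMA1 (3D7) with his tag at 25 nM final met compounds first, then biotinylated RON2 peptide at 25 nM; detection used donor plus acceptor beads, 10 µg/mL apiece, read by AlphaScreen after 30 min at room temperature.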
SARS PLpro yeast: qHTS of Yeast-based Assay for SARS-CoV PLP; S. cerevisiae expressing SARS-CoV PLpro, growth rescue; Potency, µM (doses to about 32.9 µM), hits mostly activators; hit rate 0.19% among 330,000; AID 485353, 2010; calls by dose curve; further: nearly all actives have a fitted effect of over 55% in size
Cycloheximide cs: Cycloheximide Counterscreen for Small Molecule Inhibitors of Shiga Toxin. cell reporter, cycloheximide protein synthesis inhibition counterscreen. max response, %. hit rate 12% among 300,000. AID 2314, 2010; in the data active means max response mostly above about 13%, no sharp cut-off; inactive means mostly below about 14%; further: read at 38.3 µM for the half of the compounds with a filed dose
Shiga inhibitor: A qHTS for Small Molecule Inhibitors of Shiga Toxin. hit rate 9.2% among 290,000. AID 2315, 2010. Vero cells, Shiga toxin protein synthesis inhibition reporter. inhibition, % at 38.7 µM; in the data active means inhibition mostly above about 28%, no sharp cut-off; inactive means mostly below about 43%
Pf growth 48h: Primary qHTS for delayed death inhibitors of the malarial parasite plastid, 48 hour incubation; P. falciparum luciferase growth in erythrocytes, 48 h; Potency, µM (top dose mostly 28.7 µM), hits mostly inhibitors; hit rate 5.9% among 310,000
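Growth was read as firefly luciferase luminescence after a 48 h, 37 C, 5% CO2 exposure of compounds to reporter-bearing P. falciparum cultures (0.1% parasitemia, 2% hematocrit final) in Albumax-supplemented RPMI 1640.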
A number is an active result; [ ] = another dose, or the depositor's remark. Unless noted, the call rests on the fitted dose curve; in most records, active means well fitted curve in the direction sought with a large enough effect; inconclusive means small, poorly fitted or top-dose-only effect, or another doubt; inactive means no such curve, though single readings can be large; an effect the other way counts as inactive or inconclusive.

`CC(=O)N1CCN(C(=O)c2ccc3c(c2)OCO3)CC1` gave AMA1-RON2 inh inactive and SARS PLpro yeast inactive.
CN(c1cccc(NC(=O)COc2ccc(Cl)cc2Cl)c1)S(C)(=O)=O was read as Pf growth 96h inactive, AMA1-RON2 inh inactive, SARS PLpro yeast inactive, Cycloheximide cs 19, Shiga inhibitor 54 and Pf growth 48h inactive.
`Cc1ccc(SCC(c2ccccc2)N2CCN(CCc3ccccc3)CCC2=O)cc1` (stereo not given) gave Cycloheximide cs 48.1 and Shiga inhibitor 35.2.
Screening CCCNC(=O)c1ccc2c(c1)nc(C)n2-c1cccc(Cl)c1 returned Pf growth 96h inactive, AMA1-RON2 inh inactive, SARS PLpro yeast inactive, Cycloheximide cs inactive, Shiga inhibitor inactive and Pf growth 48h inconclusive.
`COc1ccc(NC(=O)CS(=O)CC(=O)Nc2cccnc2)cc1` (stereo not given) gave Pf growth 96h inactive, AMA1-RON2 inh inactive, SARS PLpro yeast inactive, Cycloheximide cs inactive, Shiga inhibitor inactive and Pf growth 48h inactive.
For CC(=O)c1cccc(NC(=S)NC2CCCCCCC2)c1 the results were Pf growth 96h inactive, AMA1-RON2 inh inactive, SARS PLpro yeast inactive, Cycloheximide cs inactive, Shiga inhibitor inactive and Pf growth 48h inactive.
`CC1(C(=O)Nc2ccc(F)cc2F)CCN1C(=O)CCC1CCCC1` (stereo not given) gave AMA1-RON2 inh inactive.
For COc1ccc(S(=O)(=O)N2CCOCC2)cc1NC(=O)c1cc2c(s1)CCCC2 the results were Pf growth 96h inactive, AMA1-RON2 inh inactive, SARS PLpro yeast inactive, Cycloheximide cs inactive, Shiga inhibitor inactive and Pf growth 48h inactive.
`COc1ccc(NS(=O)(=O)c2ccc(Cl)c(C(=O)O)c2)cc1S(=O)(=O)N1CCCCC1` gave Pf growth 96h inactive, AMA1-RON2 inh inactive, SARS PLpro yeast inactive, Cycloheximide cs inactive, Shiga inhibitor inactive and Pf growth 48h inactive.
Cc1ccc(-n2nc3c(c2NC(=O)c2ccc4c(c2)OCO4)CS(=O)C3)c(C)c1 (stereo not given) was read as Pf growth 96h inactive, AMA1-RON2 inh inactive, SARS PLpro yeast inactive and Pf growth 48h inactive.
`CCOC(=O)c1ccc(NC(=O)c2ccco2)cc1` gave Pf growth 96h inconclusive, AMA1-RON2 inh inactive, SARS PLpro yeast inactive, Cycloheximide cs 42, Shiga inhibitor 107 and Pf growth 48h inactive.
Screening COc1ccc(C2=NN(C(=O)CCC(=O)O)C(c3ccccc3F)C2)cc1 (stereo not given) returned Pf growth 96h 2.3µM, AMA1-RON2 inh inactive, SARS PLpro yeast inactive, Cycloheximide cs inactive, Shiga inhibitor inactive and Pf growth 48h inactive.
Screening CCOC(=O)c1ccc(N2C(=O)CC(N3CCC(C#N)(c4ccccc4)CC3)C2=O)cc1 (stereo not given) returned Pf growth 96h inactive, AMA1-RON2 inh inactive, SARS PLpro yeast inactive, Cycloheximide cs inactive, Shiga inhibitor inactive and Pf growth 48h inconclusive.
For Cc1cccc(-c2n[nH]c([N+](=O)[O-])n2)c1 the results were Pf growth 96h inconclusive, AMA1-RON2 inh inactive, SARS PLpro yeast inactive, Cycloheximide cs inactive, Shiga inhibitor inactive and Pf growth 48h inactive.
`Cc1cccc(C(=O)Nc2cc(S(=O)(=O)N3CCOCC3)ccc2N2CCCCC2)c1` gave Pf growth 96h inconclusive, AMA1-RON2 inh inactive[11.6 µM], SARS PLpro yeast inactive and Pf growth 48h 7.4µM.
`COc1cccc(NC(=O)c2cc(-c3cccnc3)nc3c(Cl)cccc23)c1` gave Pf growth 96h 1.9µM, AMA1-RON2 inh inactive, SARS PLpro yeast inactive, Cycloheximide cs inactive, Shiga inhibitor inactive and Pf growth 48h 2.1µM.
For O=S(=O)(O)c1ccc2nc(-c3ccccc3)[nH]c2c1 the results were Pf growth 96h inactive and Pf growth 48h inactive.
For CCOc1cc(C=O)ccc1OCCCN1C(=O)NC(C)(C)C1=O the results were Pf growth 96h inactive, AMA1-RON2 inh inactive, SARS PLpro yeast inactive, Cycloheximide cs inactive and Shiga inhibitor inactive.
`CCN(CC)c1ccc(/C=N/NC(=O)c2ccc(O)cc2)cc1` gave Cycloheximide cs 49 and Shiga inhibitor 116.
COc1ccc(-c2csc(CCN3N=C(C)CC3=O)n2)cc1 was read as Pf growth 96h inconclusive, AMA1-RON2 inh inactive, SARS PLpro yeast inactive, Cycloheximide cs inactive, Shiga inhibitor inactive and Pf growth 48h 4.1µM.
Cc1c(NC(=O)CSC(=S)N2CCCC2)c(=O)n(-c2ccccc2)n1C was read as Pf growth 96h inconclusive, AMA1-RON2 inh inactive, SARS PLpro yeast inactive and Pf growth 48h inactive.
Screening NC(=O)c1ncn([C@@H]2O[C@H](CNCc3cnc(N4CCOCC4)nc3)[C@@H](O)[C@H]2O)n1 returned AMA1-RON2 inh inactive.
N#Cc1ccc(C23CC4(C2)[C@H](CN(CC2CCCCC2)[C@@H]4c2ccccc2)C3c2ccccc2)cc1 (stereo not given in full) was read as Pf growth 96h 12µM, AMA1-RON2 inh inactive, SARS PLpro yeast inactive, Cycloheximide cs inactive, Shiga inhibitor inactive and Pf growth 48h inconclusive.
For COc1ccc(N/N=C(/C)c2cnnc(-c3ccccc3)n2)cc1 the results were Pf growth 96h 0.37µM, AMA1-RON2 inh inactive, SARS PLpro yeast inactive, Cycloheximide cs inactive, Shiga inhibitor inactive and Pf growth 48h inconclusive.
COc1ccc(C)cc1NC(=O)c1cccc(-c2ccc(OC(C)=O)cc2)c1 was read as Pf growth 96h inactive, AMA1-RON2 inh inactive, SARS PLpro yeast inactive, Cycloheximide cs inactive, Shiga inhibitor inactive and Pf growth 48h inactive.
`Cc1ccc(OC[C@H](O)[C@H](C)NC(C)C)c2c1CCC2` gave Pf growth 96h inconclusive, AMA1-RON2 inh inactive and Pf growth 48h 9.3µM.
Screening CN(C(=O)c1cccc(NC(=O)Cc2ccc(NC(=O)C3CCN(C(=O)c4ccccc4)CC3)cc2)c1)C1CCCC1 returned AMA1-RON2 inh inactive.
Screening O=C(OCC(=O)N1CCCC1)c1ccc(OC(F)(F)F)cc1 returned Pf growth 96h inactive, AMA1-RON2 inh inactive, SARS PLpro yeast inactive, Cycloheximide cs 22, Shiga inhibitor inactive and Pf growth 48h inactive.
Screening Cc1ccc(C)c(SCC(=O)Nc2cc(C)nn2-c2ccc(F)cc2)c1 returned Pf growth 96h inconclusive, SARS PLpro yeast inactive, Cycloheximide cs inactive, Shiga inhibitor inactive and Pf growth 48h inactive.
Nn1c(-c2ccccc2Cl)nnc1-c1ccccc1Cl was read as Pf growth 96h inactive, AMA1-RON2 inh inactive, SARS PLpro yeast inactive, Cycloheximide cs 32, Shiga inhibitor active and Pf growth 48h inactive.
Screening C/C(=N\NC(=O)c1cc(O)ccc1O)c1cccc(NC(=O)c2ccc(Cl)cc2)c1 returned Pf growth 96h inconclusive, AMA1-RON2 inh inactive, SARS PLpro yeast inactive, Cycloheximide cs 47, Shiga inhibitor 78 and Pf growth 48h inconclusive.
Screening Cc1ccc(C)c(N=Nc2nc3ccccc3n2C)c1 returned Pf growth 96h 0.465µM, AMA1-RON2 inh 10.6µM, SARS PLpro yeast inactive, Cycloheximide cs 46.6, Shiga inhibitor 76.5 and Pf growth 48h 0.522µM.
For COc1ccc(C(=O)Nc2sc(C)c(C)c2CN2CC(C)OC(C)C2)cc1 (stereo not given) the results were Pf growth 96h inactive, AMA1-RON2 inh inactive, SARS PLpro yeast inactive, Cycloheximide cs 31, Shiga inhibitor 68 and Pf growth 48h inactive.
